# Measurements taken from PubChem BioAssay AID504607 (Sanford-Burnham Center for Chemical Genomics, 2011).
# About 4,800 (77%) of roughly 6,200 compounds were called active.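 The calls were made as follows: active = mean inhibition at 8 µM reaching about 37%, which flags the compound as non-specific (limit read from the data); inactive = the rest.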 The set was probably picked from earlier hits. Only a sample is shown.
# Experiment: luminescence decrease from intact luciferase reporter – cell-based, single concentration, SaOS-2, counter-screen for Mdm2/MdmX interaction inhibitor project, confirmation (AID 504607);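 also: p53-null SaOS-2 cells with luciferase driven by a doxycycline-inducible promoter; compound on cells about two nights before reading with doxycycline added after day one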
# Conditions: SaOS-2 full-length luciferase counterscreen, at 8 µM, stronger effect = higher value
row,Structure (SMILES),inhibition
1,CC(=O)c1ccc(S(=O)(=O)N2CCN(C(=O)/C=C/c3ccc4ccccc4n3)CC2)cc1,46.9% (active)
2,COc1cccc(/C=N/NC(=O)c2[nH]nc3c2CCc2ccccc2-3)c1O,27% (inactive)
3,COCCCNc1nc2c(-c3cccc(C)c3)nnn2c2ccc(Cl)cc12,54.2% (active)
4,CCOc1cc(/C=C/c2nc3ccccc3c(=O)[nH]2)cc(Br)c1OC,57.5% (active)
5,Oc1cccc(/C=N/Nc2ccc(Cl)nn2)c1O,45.7% (active)
6,CCN1C(=O)c2cccc3c(S(=O)(=O)Nc4ccccc4O)ccc1c23,76.6% (active)
7,Cc1ccc(OCC(O)CN2CCN(CC(O)COc3ccc(C)cc3Cl)CC2)c(Cl)c1 (stereo not given),71.1% (active)
8,COc1cc(NC(=O)c2cncc(-c3ccc(C#N)cc3)c2)cc(C(=O)Nc2cccc(C(F)(F)F)c2)c1,21.1% (inactive)
9,COc1cccc(-c2sc3ccc(OC)cc3c2-c2ccc(OCCN3CCCCC3)cc2)c1,32.7% (inactive)
10,Cc1[nH]c(C)c(S(=O)(=O)N2CCN(c3cccc(C(F)(F)F)c3)CC2)c1C(=O)N1CCCCC1,54.6% (active)
11,Cc1cc(Nc2cc(N3CCN(C)CC3)nc(Sc3ccc(NC(=O)C4CC4)cc3)n2)n[nH]1,41.6% (active)
12,Cc1nnc(NC(=O)Nc2ccc(Cl)c(Cl)c2)s1,33.4% (inactive)
13,CCCCNC(=O)C(C)N(CCN(C)C)C(=O)CCCCCN1C(=O)NC(c2ccc(Cl)cc2)C(C(=O)OCc2ccccc2)=C1C (stereo not given),27.8% (inactive)
14,Cc1cccc(NC(=O)c2nc(S(=O)(=O)Cc3ccccc3)ncc2Cl)c1,50.9% (active)
15,Cc1cc(C)c2[nH]c(=O)c(CN(Cc3ccccc3)C(=S)NCCCN(C)C)cc2c1,58.1% (active)
16,O=C(Oc1c(-c2ccco2)oc2ccccc2c1=O)c1cccnc1,90.3% (active)
17,COc1ccccc1N1CCN(C(=O)c2cc(=O)c3cc(C)cc(C)c3o2)CC1,101% (active)
18,O=C(CCl)Nc1cccc(CP(=O)(c2ccccc2)c2ccccc2)c1,27.6% (inactive)
19,COc1ccc(Nc2ncnc3ccc(Br)cc23)c(OC)c1,24.3% (inactive)
20,O=C1[C@H]2[C@@H](c3ccc(F)cc3)N3C(=O)N(c4ccc(C(F)(F)F)cc4)C(=O)[C@@]3(Cc3ccccc3)[C@H]2C(=O)N1C1CCCCC1,48.6% (active)
21,CCOC(=O)Nc1ccc2c(c1)N(C(=O)CCCl)c1ccccc1[S@]2=O,54% (active)
22,CCCCC(O)(CCCC)C(=O)NN(C(=O)CCl)c1ccccc1,34% (inactive)

row,Structure (SMILES),inhibition
1,CC(=O)/C(=N\Nc1ccc(Cl)cc1Cl)Sc1cccc2cccnc12,19.1% (inactive)
2,CCc1ccc(N(CC)c2ncnc3nc[nH]c23)cc1,41.2% (active)
3,O=C(CSc1nc2ccccc2c(=O)[nH]1)Nc1nc(-c2ccc(Br)cc2)cs1,47.8% (active)
4,CCOC(=O)/C(=C\c1ccc([N+](=O)[O-])cc1)C(=O)c1cc(C(C)=O)c(Nc2ccccc2)s1,50.6% (active)
5,C[C@@H]1C[C@@H]2O[C@H]2/C=C\C=C\C(=O)Cc2c(Cl)c(O)cc(O)c2C(=O)O1,33.8% (inactive)
6,Cc1nc2ccccc2nc1N/N=C/c1ccc(O)cc1O,46.2% (active)
7,Cn1c(C(=O)NCCCN2CCN(c3cccc(Cl)c3)CC2)cc2c(=O)n(C)c3ccccc3c21,61.5% (active)
8,CCCC(O)(CCC)C(=O)NN(C(=O)CCl)c1cccc(C)c1,23.7% (inactive)
9,O=C1/C(=C/c2ccc(F)cc2)SC(=S)N1CCCC(=O)N1CCCCC1CCO (stereo not given),23.7% (inactive)
10,C=CCn1c(C)cc(C2=NNC(=NCC)SC2)c1C,24.4% (inactive)
11,CCc1nc(C)cn1S(=O)(=O)c1cc([N+](=O)[O-])ccc1Cl,103% (active)
12,O=C(CSc1nc(Nc2ccccc2)nc(N2CCOCC2)n1)Nc1cc(Cl)ccc1O,65.1% (active)
13,COc1cccc(-c2nnc(NC(=O)c3ccc(S(=O)(=O)N(CC(C)C)CC(C)C)cc3)o2)c1,24.3% (inactive)
14,N=c1c2c(-c3ccccc3)c(-c3ccccc3)n(Cc3ccccc3)c2ncn1CCCO,62% (active)
15,Cc1cccc(-n2ncc(Cl)c(Cl)c2=O)c1,0.23% (inactive)
16,O=C(Nc1ccc(C(=O)N2CCOCC2)cc1)Nc1cccc(C(F)(F)F)c1,49.8% (active)
17,O=[N+]([O-])c1ccccc1S(=O)(=O)Nc1cccc2cccnc12,56.4% (active)
18,Fc1ccccc1/C=C1\CCCC2=C1Nc1ncnn1C2c1ccccc1F (stereo not given),3.26% (inactive)
19,COc1cccc(-n2c(SCC(=O)NC3CCCCC3)nc3n[nH]c(C)c3c2=N)c1,66.3% (active)
20,CCNC(=O)c1c(O)c2cccc3c2n(c1=O)CC3,22.6% (inactive)
21,COc1ccc(N=Cc2c(O)[nH]c3ccccc23)cc1OC,65.3% (active)
22,O=C(NC(=S)Nc1ccc2oc(=O)ccc2c1)c1ccc(-c2cccc(Cl)c2Cl)o1,68.2% (active)

row,Structure (SMILES),inhibition
1,CC1CCCCC1NC(=O)/C(C#N)=C/C=C/c1ccccc1[N+](=O)[O-] (stereo not given),57.2% (active)
2,CC[C@]1(C(=O)OC)[C@H]2C(=O)N(Cc3ccccc3)C(=O)[C@H]2[C@H]2CN=C(SCc3ccccc3)N21,35.8% (inactive)
3,O=C(CN1C(=O)c2ccccc2S1(=O)=O)N1CCc2ccccc21,15.9% (inactive)
4,Cc1cccc(NC(=O)Nc2cccc(Oc3c(F)c(F)c(F)c(F)c3F)c2)c1,32.5% (inactive)
5,C[C@@H](NC(=O)OC(C)(C)C)c1nnc(S(=O)(=O)Cc2ccccc2)o1,24.9% (inactive)
6,COc1ccc(/C=C/C(=O)c2ccc(NS(=O)(=O)c3ccc(C)cc3)cc2)cc1O,65.2% (active)
7,CN(Cc1ccccc1)CC(O)COc1ccc(CNCc2cc3ccccc3s2)cc1 (stereo not given),79.3% (active)
8,CNC[C@H](CC1CCCCC1)NC[C@H](NCCC1CCCC1)[C@H](C)O,30.2% (inactive)
9,CCN1CCN(CCNC(=O)c2ccc(/C=C3/Sc4ccccc4N(Cc4cccc(C)c4)C3=O)cc2)CC1,27.6% (inactive)
10,O=C1NC(Nc2nc3ccccc3s2)(C(F)(F)F)C(=O)N1C1CCCCC1 (stereo not given),73.6% (active)
11,COc1ccc(C(CCN(Cc2ccc(OC)c(OC)c2)C(=O)CCl)c2ccccc2)cc1 (stereo not given),58.4% (active)
12,O=c1oc2ccccc2cc1-c1cn(-c2ccccc2)c(=S)[nH]1,38.4% (active)
13,Cc1ccccc1C(CC(=O)c1cccs1)C(C#N)C#N (stereo not given),45.1% (active)
14,Cc1ccc(C(=O)N/C(=C/c2ccc(-c3cccc([N+](=O)[O-])c3)o2)C(=O)NCCCN(C)C)cc1,44.1% (active)
15,c1ccc2c(c1)C(=NC1CCCCC1)NC2=NC1CCCCC1,42.2% (active)
16,O=C(Nc1ccccc1Cl)/C(Cl)=C(\Cl)S(=O)c1ccccc1 (stereo not given),1.94% (inactive)
17,COc1cccc2sc(N(CCCN(C)C)C(=O)CCS(=O)(=O)c3ccccc3)nc12,21.2% (inactive)
18,COc1cc(NC(=O)c2ccccc2NS(=O)(=O)c2ccc(Cl)s2)cc(OC)c1,40.5% (active)
19,COc1ccccc1N(CC(=O)N/N=C(\C)c1ccccc1O)S(=O)(=O)c1ccc(C)cc1,37.3% (active)
20,COc1ccc(NC(=O)c2cc(-c3cc(OC)c(OC)c(OC)c3)nc3ccccc23)c(OC)c1,58.2% (active)
21,Cc1ccc2nc(-c3ccncc3)cc(C(=O)Nc3ccc4c(c3)OCCO4)c2c1,44.2% (active)
22,Oc1c(CN2CCCC2)cc(COCc2ccccc2)c2cccnc12,32.2% (inactive)

row,Structure (SMILES),inhibition
1,CCCc1nc2c(c(=O)c3ccccc3n2C)c(=O)n1C1CCCCCC1,63.9% (active)
2,O=C1/C(=C\c2ccccc2Cl)SC(=S)N1CCC(=O)N1CCCc2ccccc21,43.1% (active)
3,CCN(CC)S(=O)(=O)c1ccc(NC(=O)c2cccnc2Cl)c(NC(=O)c2cccnc2Cl)c1,43.5% (active)
4,COc1ccc(OC)c(C2C3=C(N=c4s/c(=C\c5cccc(O)c5)c(=O)n42)c2ccccc2CC3)c1 (stereo not given),41.8% (active)
5,COc1ccc(/C=C2\SC(=S)N(CCC(=O)Nc3ccccn3)C2=O)cc1OC,72.7% (active)
6,Cc1ccc(C2CC(=O)NC(SCC(=O)OCc3ccccc3)=C2C#N)o1 (stereo not given),55.9% (active)
7,COc1ccc(C2CC(c3ccccc3)=NN2C(=O)c2ccc(Cl)c([N+](=O)[O-])c2)cc1 (stereo not given),62.6% (active)
8,CCc1ccc(CNC(=O)C2CCN(c3nnc(C)c4c(C)n(-c5ccc(C)cc5)nc34)CC2)cc1,23.7% (inactive)
9,CC[C@H]1CN2CCc3cc(OC)c(OC)cc3[C@@H]2C[C@@H]1C[C@H]1NCCc2cc(OC)c(OC)cc21,51.2% (active)
10,O=C(NNc1ccccc1Cl)C(O)(c1cccc(C(F)(F)F)c1)c1cccc(C(F)(F)F)c1,87.9% (active)
11,O=C1N/C(=C/c2cccn2-c2ccccc2)C(=O)N1c1cccc(Cl)c1,126% (active)
12,COc1cc(OC)c2c(-c3cccc(-c4cccc(N)c4)c3)cc(=O)oc2c1,50.1% (active)
13,Cc1ccsc1C(=O)OCC(=O)c1cc(C)n(CC2CCCO2)c1C (stereo not given),28.9% (inactive)
14,C=CCSc1nsc(NC(=O)Nc2cccc(C(C)=O)c2)n1,21.9% (inactive)
15,COc1ccc(CN(C)C(=O)c2cc(-c3ccc(C)cc3C)nc3ccccc23)c(OC)c1OC,62.1% (active)
16,CC(=O)Nc1nc(C)c(-c2csc(Nc3ccc(S(N)(=O)=O)cc3)n2)s1,31.7% (inactive)
17,Cc1cccc(-n2c(C)cc(/C=N\NC(=O)c3cccs3)c2C)c1,178% (active)
18,CN(C)CC(O)COc1ccc(C(C)(C)c2ccc(OCC(O)CN(C)C)cc2)cc1 (stereo not given),56.8% (active)
19,Cc1ccc(C)c(N2CCN(C(=O)CCCCCn3c(=S)[nH]c4ccc(N5CCOCC5)cc4c3=O)CC2)c1,60.1% (active)
